# In all, about 24,000 compounds went through this assay and about 50 (0.2%) were called active. Roughly 9% stayed inconclusive and do not appear here. Many of the other results were omitted from the sample, so actives are more common in it than they were. A number with no mark means an inactive call.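 How the source made its calls: active means inhibition above 50%; inconclusive means compound itself fluorescent, judged against control cell fluorescence; inactive means the rest.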
# Biological target: Integrin alpha-4 (Homo sapiens) (UniProt P13612)
# Experiment: inhibitors of LDV-FITC binding to Mn2+-activated VLA-4, primary screen, Jurkat cells (AID 529);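 further: 0% = Mn2+ stimulated cells lacking compound and 100% = ligand binding without Mn2+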
# Settings: LDV-FITC binding with Mn2+, flow cytometry, active compounds read high, 100% = Mn2+-driven binding gain fully reversed, screened at 10 µM (by protocol)
# Sequence of Integrin alpha-4 (Homo sapiens) (P13612 whole entry, looked up): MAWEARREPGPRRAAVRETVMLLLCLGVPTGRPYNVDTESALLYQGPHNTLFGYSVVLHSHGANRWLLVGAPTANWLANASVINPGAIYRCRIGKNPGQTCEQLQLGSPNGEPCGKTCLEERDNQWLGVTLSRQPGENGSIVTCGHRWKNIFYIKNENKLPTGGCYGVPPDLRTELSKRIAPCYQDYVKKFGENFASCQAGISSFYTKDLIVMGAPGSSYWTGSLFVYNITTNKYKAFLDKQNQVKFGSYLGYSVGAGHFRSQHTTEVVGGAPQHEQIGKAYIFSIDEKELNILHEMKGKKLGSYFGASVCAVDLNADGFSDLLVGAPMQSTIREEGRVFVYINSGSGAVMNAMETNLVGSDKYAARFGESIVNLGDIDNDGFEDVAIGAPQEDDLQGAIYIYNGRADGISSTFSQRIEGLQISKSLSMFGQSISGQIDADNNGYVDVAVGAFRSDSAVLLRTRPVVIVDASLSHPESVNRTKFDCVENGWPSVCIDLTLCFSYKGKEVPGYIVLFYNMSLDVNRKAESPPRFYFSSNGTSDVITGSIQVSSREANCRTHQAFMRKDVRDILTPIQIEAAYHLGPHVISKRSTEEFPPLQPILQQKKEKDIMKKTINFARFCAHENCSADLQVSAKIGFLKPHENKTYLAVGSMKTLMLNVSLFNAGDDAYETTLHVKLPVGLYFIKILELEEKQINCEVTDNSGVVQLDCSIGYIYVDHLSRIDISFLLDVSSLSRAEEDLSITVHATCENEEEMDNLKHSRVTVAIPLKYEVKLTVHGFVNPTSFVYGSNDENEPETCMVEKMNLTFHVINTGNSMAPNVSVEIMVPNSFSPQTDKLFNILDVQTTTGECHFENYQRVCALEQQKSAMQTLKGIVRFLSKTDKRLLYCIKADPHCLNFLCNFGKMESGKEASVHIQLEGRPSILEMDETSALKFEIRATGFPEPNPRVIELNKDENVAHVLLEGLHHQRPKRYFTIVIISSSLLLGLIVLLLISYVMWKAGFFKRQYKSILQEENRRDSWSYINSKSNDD
row,Compound,inhibition
1,CCOC(=O)c1ccn(-c2nc(-c3ccco3)cc(C(F)(F)F)n2)n1,-5%
2,C=CCN(CC=C)C(=O)CN1C(=O)c2ccccc2C1=O,-1%
3,Cc1ccc(NC(=O)C2CCCN(S(=O)(=O)c3c(C)noc3C)C2)c(C)c1 (stereo not drawn),-21%
4,O=c1ccn(Cc2ccccc2Cl)cc1,-16%
5,Cn1c(=O)cc(SCC(=O)N2CCCC2)c2cc(Cl)ccc21,2%
6,COc1ccccc1CNC(=O)Cn1cc2c(n1)CCCC2,-2%
7,N#CCCn1cnc2ccccc21,-16.5%
8,COc1ccc(N2C(=O)C3CCCN3C2c2cccs2)cc1 (stereo not drawn),8%
9,CCC(C)Sc1nnc(-c2c[nH]c3ccccc23)n1CCOC (stereo not drawn),10%
10,Cc1nn(C)c(C)c1S(=O)(=O)N1CCc2ccccc21,2%
11,Cc1cccn2c(=O)c3cc(C(=O)NCc4ccccn4)n(C)c3nc12,52% (active)
12,CN(C)CCCNC(=O)c1ccc2[nH]c3ccccc3c2c1,-6%
13,Cc1nc2ncnn2c(C)c1CCC(=O)N1CCN(C(=O)c2ccco2)CC1,10%
14,O=c1c2[nH]c3ccc(Cl)cc3c2ncn1Cc1ccccn1,-1%
15,CCCCOC(=O)NCN1C(=O)C2C3C=CC(C3)C2C1=O (stereo not drawn),-15%
16,CC(Sc1sc(=S)sc1SC(C)C(=O)O)C(=O)O (stereo not drawn),-53.5%
17,CCOC(=O)N1CCN(C(=O)CSc2nnc(-c3c[nH]c4ccccc34)n2CCOC)CC1,9%
18,COc1ccc(C2CC(c3ccc(Cl)cc3Cl)Nc3nc(N)nn32)cc1OC (stereo not drawn),-5%
19,Cc1cccc(N2CCN(S(=O)(=O)c3ccc4c(c3)c(=O)n(C)c(=O)n4C)CC2C)c1 (stereo not drawn),-4%
20,CCOC(=O)Cn1c2c(c(-c3ccccc3OC)cc1=O)CCCC2,16%
21,Cc1ccc(C)c(NC(=O)CSc2nnc(Cc3cccn3C)n2-c2ccc(F)cc2)c1,10%
22,COc1cc2[nH]c(=O)n(CCC(=O)NC3CCN(Cc4ccccc4)CC3)c(=O)c2cc1OC,11%
23,CCN(CC(=O)Nc1ccc2c(c1)OCCO2)Cc1cc(=O)oc2cc(C)c(C)cc12,-1.5%
24,CCc1nnc(NC(=O)CSc2nnc(Cc3ccccc3)n2-c2ccc(OC)cc2)s1,-26.5%

row,Compound,inhibition
1,COc1ccccc1N1CCN(Cc2nnnn2CCc2ccccc2)CC1,-8%
2,COc1ccc(C2CC(c3ccc(C)cc3)Nc3ncnn32)cc1 (stereo not drawn),-3.7%
3,Cc1cccc2c1N(CC(=O)OC(C)C)C(=O)C2=O,10.7%
4,O=S1(=O)CCN2C(=N1)SC1=C2CCN(Cc2ccccc2)C1,4%
5,CCOC(=O)c1c(NC(=O)c2cccs2)sc(C)c1C,-11.5%
6,COc1ccccc1C(=O)N1CCNC(=O)C1CC(=O)Nc1ccc(Cl)cc1 (stereo not drawn),-4.5%
7,O=C(CN1CCOCC1)Nc1c2c(nc3c1CCC3)CCC2,-12%
8,CCCS(=O)(=O)C(=C1Nc2ccccc2N1)S(=O)(=O)CCC,0%
9,Cc1nc(NC(=O)CCC(=O)O)sc1C(=O)N(C)C,-12%
10,CCOc1ccc(C(=O)N(Cc2ccc(N(C)C)cc2)C2CCS(=O)(=O)C2)cc1 (stereo not drawn),-24.5%
11,COc1ccccc1Cn1c(=S)[nH]c2cc(C(=O)N3CCN(C)CC3)ccc2c1=O,15%
12,CCCS(=O)(=O)N1CCN(C(=O)c2cccs2)CC1,-15%
13,COc1cccc(NC(=O)Nc2nnc(N3CCCCC3C)s2)c1 (stereo not drawn),-4%
14,Cn1c(=O)[nH]c(=O)c2c1nc(NCCCn1ccnc1)n2Cc1cccc(Br)c1,-22.5%
15,COc1ccc(CNC(=O)C2CCN(S(=O)(=O)N3CCOCC3)CC2)cc1,3%
16,Cc1cccc(NC(=O)CSc2nnc(NC(=O)CN3CCOCC3)s2)c1,-21%
17,Cc1ccccc1C(=O)NCCN=C1NS(=O)(=O)c2ccccc21,-4%
18,COc1cccc(NS(=O)(=O)c2ccc3[nH]cc(C(=O)NCCCOC(C)C)c(=O)c3c2)c1,-26%
19,CCN(CC)CCNC(=O)Cn1cnc2sc(C)c(S(=O)(=O)N3CCOCC3)c2c1=O,0%
20,Cc1oc(C)c(C(=O)NCCCC(=O)O)c1C(=O)NCCCC(=O)O,5%
21,CCCCOc1ccc(C(=O)NCc2ccco2)cc1,-20.5%
22,COc1ccc(S(=O)(=O)NC(CC(=O)NCc2ccccc2OC)c2ccco2)cc1 (stereo not drawn),3%
23,CCn1c(SCC(=O)Nc2ccccc2F)nc2c(c1=O)SC(C)C2 (stereo not drawn),3.3%
24,Cc1cc(C)cc(N(CC(=O)NCC2CCCO2)S(=O)(=O)c2c(C)noc2C)c1 (stereo not drawn),-10%
